Test results: ChEMBL document CHEMBL4303097 (2020)
Over roughly 1,500 compounds, “Inhibition index” has its median near 0.17; the highest 2% begin near 1.3. The list comes from a sample in which the highest values are over-represented; it also holds similar structures and randomly drawn compounds.

System: SARS-CoV-2
Assay: Inhibition of cell viability relative to arbidol control (inhibition index > 1 indicates higher activity) measured by fluorescence (OD590nm) in Vero E6 cells infected with SARS-CoV-2 (strain BavPat1) at MOI 0.002 after 72hrs
Assay type: functional, Chlorocebus sabaeus, Vero C1008

SMILES | Inhibition index
N[C@@H]1CONC1=O [CYCLOSERINE] | 1.427
CN(C)CCCN1c2ccccc2Sc2ccccc21.Cl [PROMAZINE HYDROCHLORIDE] | 1.161
CC(C)NCC(O)COc1ccc(CCOCC2CC2)cc1.Cl (stereo unspecified) [BETAXOLOL HYDROCHLORIDE] | 0.6286
C[C@]12Cc3c[nH]nc3C[C@@H]1CC[C@@H]1[C@@H]2CC[C@@]2(C)[C@H]1CC[C@]2(C)O [STANOZOLOL] | 0.4173
COc1c(-c2ccc3cc(NS(C)(=O)=O)ccc3c2)cc(-n2ccc(=O)[nH]c2=O)cc1C(C)(C)C [DASABUVIR] | 0.184
CCOC(=O)C(C)(N)Cc1cc(I)c(Oc2cc(I)c(O)c(I)c2)c(I)c1.Cl (stereo unspecified) | 0.3664
Cl.Cl.Fc1ccc(C(OCCN2CCN(CCCc3ccccc3)CC2)c2ccc(F)cc2)cc1 | -0.1375
CC(=O)N[C@@H](CC(=O)O)C(=O)N[C@@H](CCC(=O)O)C(=O)O [ISOSPAGLUMIC ACID] | 0.8884
O=C(NC1CCN(CCCCC2(C(=O)NCC(F)(F)F)c3ccccc3-c3ccccc32)CC1)c1ccccc1-c1ccc(C(F)(F)F)cc1 [LOMITAPIDE] | -0.295
C[C@]12CC[C@@H]3c4ccc(O)cc4C[C@@H](CCCCCCCCC[S+]([O-])CCCC(F)(F)C(F)(F)F)[C@H]3[C@@H]1CC[C@@H]2O (stereo partly specified) [FULVESTRANT] | 0.187
CN1C[C@H](CNC(=O)OCc2ccccc2)C[C@@H]2c3cccc4c3c(cn4C)C[C@H]21 [METERGOLINE] | -0.1165
CCN(CC)CCCC(C)Nc1c2ccc(Cl)cc2nc2ccc(OC)cc12.Cl.Cl.O.O (stereo unspecified) [QUINACRINE HYDROCHLORIDE] | -0.1724
CC(C)NCC(O)COc1cccc2[nH]c3ccccc3c12 (stereo unspecified) [CARAZOLOL] | 0.7194
Cl.O=C1CC2(CCCC2)CC(=O)N1CCCCN1CCN(c2ncccn2)CC1 [BUSPIRONE HYDROCHLORIDE] | 1.176
COc1cccc(N(C)C(=S)Oc2ccc3c(c2)CCCC3)n1 [LIRANAFTATE] | 0.6869
C#CCN(C)[C@H](C)Cc1ccccc1.Cl [SELEGILINE HYDROCHLORIDE] | 0.2358
